From paper PMC12136788
Positions count from the first letter of the chain named. The full ranking holds about 5,800 sequences; the median of “enrichment r” is about 0.54, and the highest 2% start at about 16. The sample as a whole holds a higher share of the highest values than the screen did.

B1: chr10:99876058:99876159:-|3pUTR|ENSG00000107554|msi1|FALSE|bound_elsewhere (ssRNA)
RNA: GGGAGUUCUACAGUCCGACGAUCUUGAGCCUAAUGGAAGACUGGAUGUCUUUCUUCUUCAUCCAAGCACCCUAAUGACUGUUUAGUUACAUCCAUAGAUGCAGACAACAUAACACCUGUGACUUACUUGAAUUGGGAUAAGCCCAACAGAGGAUUGAGCAUCA
B2: ENSG00000107021:stop:overlap|stop_codon|ENSG00000107021|stop_codon|NA|stop_codon (ssRNA)
RNA: GGGAGUUCUACAGUCCGACGAUCACCCCAUCACAGAUGUCUGCCAGAUCCUGCAGAAAGCCAAGGAGCUCCAAGACUCAAAGUAGCCCGGCGGCAAGAGGCCCAUGUUCCGGAGAGAAGCCUCCCGACCCUGUGCCCUGGCUCCAACAGAGGAUUGAGCAUCA
B3: ENSG00000136451:be:win_2701|3pUTR|ENSG00000136451|bound_else_gene|NA|bound_elsewhere_windowed (ssRNA)
RNA: GGGAGUUCUACAGUCCGACGAUCUGUAAAUAUGGACAUCACUUUUUUUUUCUUUGAGAAAACACUUGUAUCAGCUUUGUGGUGUUUUCAGGGAGACAGCUGUCUGCAUUCCCUGUAGAAACCCAGCAAUGAUUAUGCACGUUGCAACAGAGGAUUGAGCAUCA
B4: chr8:73046310:73046411:+|3pUTR|ENSG00000147601|msi1|total|mutant (ssRNA)
RNA: GGGAGUUCUACAGUCCGACGAUCUUGUAUUCUUUAAGAACCUUAUUUUGAUAAAAUGUAAAUUUGUUGAACCCUGCCACAUUCCGUAUCCCCACCCCCAAAUCCUGUUCCAAUGAAAAAAUUAAAACCUGAUACGAAAAAAAACAACAGAGGAUUGAGCAUCA
B5: chr4:70820284:70820384:-|3pUTR|ENSG00000132463|msi1_unk|FALSE|overlapping (ssRNA)
RNA: GGGAGUUCUACAGUCCGACGAUCUGAACUGGUAUGGUUUGGCAGAAUAGUUUUAAAUUUUGCUGUAUUUGAUUACUUAGAGAUAGGAAUUUUUAAAAAUCAAAACAAAAAAUACCACAGCUUAGUGUAAAUGACAAUUUGGCGCAACAGAGGAUUGAGCAUCA
B6: chr8:25429562:25429664:-|3pUTR|ENSG00000104756|unk|total|mutant (ssRNA)
RNA: GGGAGUUCUACAGUCCGACGAUCAGAAAAGCACUCAUUUAACCGAUGCCGGGAAACCCGAUAUUGCUGCCUUUUGAAUGGGGCCGGGGGGUUUACCUGGUUUUAUGACCAGGCACCGUAUCUAUUAUAUUUGCUUUUAAACCGCAACAGAGGAUUGAGCAUCA
B7: ENSG00000152661:stop:overlap|stop_codon|ENSG00000152661|stop_codon|NA|stop_codon (ssRNA)
RNA: GGGAGUUCUACAGUCCGACGAUCCUUCAAGCAGAGCCAGCAGUCGUGCCAGCAGCAGACCUCGGCCUGAUGACCUGGAGAUCUAGAUACAGGCUUGAAAGCAUCAAGAUUCCACUCAAUUGUGGAGAAGAAAAAAGGUGCUGUCAACAGAGGAUUGAGCAUCA
B8: chr5:116443554:116446612:-|three_prime_utr|ENSG00000092421|control|control|control (ssRNA)
RNA: GGGAGUUCUACAGUCCGACGAUCCCGCCAGUGUUACAGCUUUCUGUUGCAGCAGAUAAAUGCCAUGUUGGGCAACUAUGUCAUAGAUUUCUGCUCCUCCUCUCUUUUAAUGAAAUAACGUGACCGUUAACGCAAGUAACUCUUCAACAGAGGAUUGAGCAUCA
B9: chr5:159157431:159157536:-|3pUTR|ENSG00000145860|unk|total|mutant (ssRNA)
RNA: GGGAGUUCUACAGUCCGACGAUCCAAAAAGUGUUUUUCAGACCUCGGUAUUCCUAAUGUGGGAUGUGACUUUAUUUUAUUUUCCGCCGCAAAUUUGGAUGCCGACUGACAGACACCGCUGAAUGUCUUAAUAAAUUUAAAUUUCAACAGAGGAUUGAGCAUCA
B10: chr5:159157431:159157536:-|3pUTR|ENSG00000145860|unk|FALSE|bound_elsewhere (ssRNA)
RNA: B9 RNA with C83U, C84A, C86U, C87A, C101U, C102A, C115U, C116A
B11: chr20:59325757:59325866:+|3pUTR|ENSG00000124205|unk|total|mutant (ssRNA)
RNA: GGGAGUUCUACAGUCCGACGAUCUUAUGUGGAUCUGUUCAAAGCCGUCACUGUAUAUACGUACCGAGAGGCCGACCGGCCGGCCGAUUUUAAAUUGCAUUCUGAAUACAAACUCAUACUCCUCCGAGCUUGAAUUACAUUUUUCAACAGAGGAUUGAGCAUCA
B12: chr12:50748518:50748596:+|3pUTR|ENSG00000066084|msi1_unk|FALSE|overlapping (ssRNA)
RNA: GGGAGUUCUACAGUCCGACGAUCUCAAAUUCAAACUACAGUACUGUGUAAUUAUGUAUAAAGUUUUUUUAUUUAUUUGAAGUUAGACUAGAUAUACGUUUUUAAAUUUAACAUCUGGCUGGACAGUGUUCUAUUAACUCAUUGCAACAGAGGAUUGAGCAUCA
B13: chr20:59325757:59325866:+|3pUTR|ENSG00000124205|unk|FALSE|unique (ssRNA)
RNA: GGGAGUUCUACAGUCCGACGAUCUUAUGUGGAUCUGUUCAAAGUAGUCACUGUAUAUACGUAUAGAGAGGUAGAUAGGUAGGUAGAUUUUAAAUUGCAUUCUGAAUACAAACUCAUACUCCUUAGAGCUUGAAUUACAUUUUUCAACAGAGGAUUGAGCAUCA
B14: chr18:9400975:9401076:+|3pUTR|ENSG00000128791|msi1|FALSE|unique (ssRNA)
RNA: GGGAGUUCUACAGUCCGACGAUCUAUAAAAAUAGAUAAUGCUCUUGGACACAUUUUGUAUUAUUCAUGAUCUGAAUAGUAGUUAGUUAAAAGAUCAUUUGUAAUAUUAUGAUCAACUGUUAUAAAUUAAGGUCUUAAUACCUUCAACAGAGGAUUGAGCAUCA
B15: chr8:140515610:140515764:+|3pUTR|ENSG00000104472|unk|total|mutant (ssRNA)
RNA: GGGAGUUCUACAGUCCGACGAUCUUUUGGAAUCAGUUCUUAUAAACAGCUCGAUUCAGUUUCCGCUAAAUUUACCGUUCCGGCCGUAUGUUACAUUUGAAUUUUUGUCUUAAGAAAAGUUGACUGUUCAGAUAUUUUUCUACUCAACAGAGGAUUGAGCAUCA
B16: ENSG00000124766:be:win_3651|3pUTR|ENSG00000124766|bound_else_gene|NA|bound_elsewhere_windowed (ssRNA)
RNA: GGGAGUUCUACAGUCCGACGAUCUCGCUAAAUAUAAUUGUUUUAGUCUUAUGGCAUGAUGAUAGCAUAUGUGUUCAGGUUUAUAGCUGUUGUGUUUAAAAAUUGAAAAAAGUGGAAAACAUCUUUGUACAUUUAAGUCUGUAUCAACAGAGGAUUGAGCAUCA
B17: chr18:9400975:9401076:+|3pUTR|ENSG00000128791|msi1|total|mutant (ssRNA)
RNA: B14 RNA with U32C, A33C, U76C, A77C, U79C, A80C, U83C, A84C
B18: chr4:42087128:42087229:+|3pUTR|ENSG00000014824|msi1|FALSE|unique (ssRNA)
RNA: GGGAGUUCUACAGUCCGACGAUCAUUUUGUAUAAUAUAGUUCAUACUGUGUCUGUGAGUUUCUUCAGUUACAAAUGGGCAUUUAGUAUAGUUAUAUUGACUAUAACAUGUAAGUAAAUAGCUUUCUACUGACCCUAAGUUAUCCAACAGAGGAUUGAGCAUCA
B19: chr9:74692981:74693082:+|3pUTR|ENSG00000198963|unk|FALSE|unique (ssRNA)
RNA: GGGAGUUCUACAGUCCGACGAUCUUUUAUAUUACUUUAGAAUGUAAUAGGUUUUUGUCCUUAUUUUAUGUCCUGUAAAUUAUUAGUUCAAUACUGUUAGCAUUCCCGGAUAAUGCACACAUGAUUUCUGAAUGUUUUCUGUAACAACAGAGGAUUGAGCAUCA
B20: chr8:140515610:140515764:+|3pUTR|ENSG00000104472|unk|FALSE|unique (ssRNA)
RNA: B15 RNA with C62U, C63A, C74U, C75A, C79U, C80A, C83U, C84A
B21: chr5:14398947:14399058:+|CDS|ENSG00000038382|unk|total|mutant (ssRNA)
RNA: GGGAGUUCUACAGUCCGACGAUCCCCAAAAACCUUAAUUCGAAAGGGUCGAGAACGGCAUCUCUUCCUUUUUGAAAUGUCCUCCGUAUUCCGUAAAGAAGUGAAAGAUUCCAGUGGGAGAAGCAAGUACCUUUAUAAAAGCAACAACAGAGGAUUGAGCAUCA
B22: chr1:206903316:206905147:-|three_prime_utr|ENSG00000162894|control|control|control (ssRNA)
RNA: GGGAGUUCUACAGUCCGACGAUCUCUGUGCCCUGAGCAUGGCUCUGCCCCCAGGUCGUCUUGCACACCUUGGCAGCCCCCUGUAGUUGACAGGUAAGCUGUAGGCAUGUAGAGCAAUUGUCCCAAUGCCACUUGCUUCCUUUCCAACAGAGGAUUGAGCAUCA

target: MSI1 full-length (mouse, UniProt Q61474 1-362); assay: nsRBNS (natural sequence RNA bind-n-seq); RBNS binding buffer (assumed for nsRBNS): 25 mM Tris pH 7.5, 150 mM KCl, 3 mM MgCl2, 0.01% Triton X-100, 500 ug/ml BSA, 20 U/ml SUPERase-In, 4 C; UNK is unkempt and MSI1 is Musashi-1; names of the RNAs are library labels; protein concentration not given here; high values mean tight binding
Sequence (Q61474 whole entry): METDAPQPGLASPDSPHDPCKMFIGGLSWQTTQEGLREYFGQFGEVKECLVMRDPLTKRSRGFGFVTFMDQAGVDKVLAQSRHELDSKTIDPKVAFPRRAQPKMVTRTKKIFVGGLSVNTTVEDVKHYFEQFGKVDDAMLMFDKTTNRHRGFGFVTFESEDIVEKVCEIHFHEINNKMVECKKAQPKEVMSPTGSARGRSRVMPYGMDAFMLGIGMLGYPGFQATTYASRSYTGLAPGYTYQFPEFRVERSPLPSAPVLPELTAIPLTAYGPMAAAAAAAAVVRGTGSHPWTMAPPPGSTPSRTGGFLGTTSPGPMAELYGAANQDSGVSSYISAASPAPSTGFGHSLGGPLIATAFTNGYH

Binder	binding signal [enrichment R]
B1	0.725
B2	0.38
B3	0.266
B4	2.83
B5	4.91
B6	0.472
B7	0.49
B8	0.417
B9	0.361
B10	23.3
B11	0.342
B12	5.2
B13	20.2
B14	24
B15	0.336
B16	2.43
B17	0.599
B18	2.94
B19	2.02
B20	69.1
B21	0.383
B22	0.397
